The whole screen tested about 5,500 compounds, of which about 2,000 (36%) were called active. Roughly 18% stayed inconclusive and do not appear here. Cut-off read from the data, not from the text of the source: active = normalized growth mostly below about 0.91 (no sharp cut-off); inconclusive = no clear call, values can overlap the other calls; inactive = mostly above about 0.92. The list shows a part of the results.
Assay: chemical genetic growth profiling, strain panel (AID 1159580);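 note: tested at 20 µM; growth read once vehicle control cultures reached saturation at 30 °C; 1 = growth at the plate median or of vehicle wells; lower values mean less growth of the strain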
Details: S. cerevisiae deletion strains, growth OD
[1] = locus YAL021C, strain ccr4, hits give low values
[2] = locus YAL026C, strain drs2, hits give low values
[3] = locus YAL030W, strain snc1, hits give low values
[4] = locus YBL061C, strain skt5, hits give low values
[5] = locus YBR009C, strain hhf1, hits give low values
[6] = locus YBR023C, strain chs3, hits give low values
[7] = locus YBR171W, strain sec66, hits give low values
[8] = locus YBR231C, strain swc5, hits give low values
[9] = locus YBR279W, strain paf1, hits give low values
[10] = locus YCL011C, strain gbp2, hits give low values
[11] = locus YCL016C, strain dcc1, hits give low values
[12] = locus YCL061C, strain MRC1, hits give low values
[13] = locus YCL069W, strain vba3, hits give low values
[14] = locus YCR088W, strain abp1, hits give low values
[15] = locus YDL005C, strain med2, hits give low values
[16] = locus YDL040C, strain nat1, hits give low values
[17] = locus YDR001C, strain nth1, hits give low values
[18] = locus YDR069C, strain doa4, hits give low values
[19] = locus YDR137W, strain rgp1, hits give low values
[20] = locus YDR159W, strain sac3, hits give low values
[21] = locus YDR297W, strain sur2, hits give low values
[22] = locus YDR334W, strain swr1, hits give low values
[23] = locus YDR335W, strain msn5, hits give low values
[24] = locus YDR392W, strain spt3, hits give low values
[25] = locus YEL003W, strain gim4, hits give low values
[26] = locus YEL037C, strain rad23, hits give low values
[27] = locus YEL061C, strain CIN8 (second series), hits give low values
[28] = locus YER015W, strain faa2, hits give low values
[29] = locus YER016W, strain bim1, hits give low values
[30] = locus YER111C, strain swi4, hits give low values
[31] = locus YER155C, strain BEM2 (second series), hits give low values
[32] = locus YFR010W, strain ubp6, hits give low values
[33] = locus YGL167C, strain pmr1, hits give low values
[34] = locus YGL173C, strain kem1, hits give low values
[35] = locus YGL227W, strain vid30, hits give low values
[36] = locus YGL240W, strain doc1, hits give low values
[37] = locus YGL253W, strain hxk2, hits give low values
[38] = locus YHR013C, strain ard1, hits give low values
[39] = locus YHR027C, strain rpn1, hits give low values
[40] = locus YHR142W, strain chs7, hits give low values
[41] = locus YJL092W, strain hpr5, hits give low values
[42] = locus YJL095W, strain BCK1 (second series), hits give low values
[43] = locus YJL115W, strain asf1, hits give low values
[44] = locus YJL129C, strain trk1, hits give low values
[45] = locus YJL154C, strain vps35, hits give low values
[46] = locus YJL164C, strain tpk1, hits give low values
[47] = locus YJL166W, strain qcr8, hits give low values
[48] = locus YJL187C, strain SWE1, hits give low values
[49] = locus YKL160W, strain elf1, hits give low values
[50] = locus YKR026C, strain gcn3, hits give low values
[51] = locus YKR091W, strain srl3, hits give low values
[52] = locus YLL001W, strain dnm1, hits give low values
[53] = locus YLL026W, hits give low values
[54] = locus YLL041C, strain sdh2, hits give low values
[55] = locus YLR027C, strain aat2, hits give low values
[56] = locus YLR221C, strain rsa3, hits give low values
[57] = locus YLR258W, strain gsy2, hits give low values
[58] = locus YLR262C, strain YPT6 (second series), hits give low values
[59] = locus YLR320W, strain mms22, hits give low values
[60] = locus YLR342W, strain FKS1, hits give low values
[61] = locus YLR357W, strain rsc2, hits give low values
[62] = locus YLR370C, strain arc18, hits give low values
[63] = locus YLR384C, strain iki3, hits give low values
[64] = locus YML120C, strain ndi1, hits give low values
[65] = locus YMR058W, strain fet3, hits give low values
[66] = locus YMR125W, strain sto1, hits give low values
[67] = locus YMR129W, hits give low values
[68] = locus YMR205C, strain PFK2, hits give low values
[69] = locus YMR231W, strain pep5, hits give low values
[70] = locus YNL071W, strain lat1, hits give low values
[71] = locus YNL209W, strain ssb2, hits give low values
[72] = locus YNL248C, strain rpa49, hits give low values
[73] = locus YNL322C, strain KRE1 (second series), hits give low values
[74] = locus YNR049C, strain mso1, hits give low values
[75] = locus YOR001W, strain rrp6, hits give low values
[76] = locus YOR070C, strain gyp1, hits give low values
[77] = locus YOR080W, strain dia2, hits give low values
[78] = locus YOR083W, strain WHI5, hits give low values
[79] = locus YOR106W, strain vam3, hits give low values
[80] = locus YOR265W, strain rbl2, hits give low values
[81] = locus YOR270C, strain vph1, hits give low values
[82] = locus YOR290C, strain snf2, hits give low values
[83] = locus YPL051W, strain arl3, hits give low values
[84] = locus YPL078C, strain atp4, hits give low values
[85] = locus YPL106C, strain sse1, hits give low values
[86] = locus YPL240C, strain hsp82, hits give low values

Measured: normalized growth

C[C@H]1CC[C@@H](C(C)(C)O)CC2=C1CC[C@@H]2C
active: locus YDR195W, strain ref2 0.822 | [24] 0.552 | locus YHR030C, strain SLT2, hits give low values 0.819 | locus YHR079C, strain IRE1, hits give low values 0.767 | locus YLR113W, strain HOG1, hits give low values 0.764 | [58] 0.841 | locus YOR231W, strain MKK1, hits give low values 0.849 | locus YPL256C, strain CLN2, hits give low values 0.796
inactive: [1] 1 | [2] 0.984 | [3] 0.995 | [4] 0.985 | [5] 0.914 | [6] 0.959 | [7] 0.978 | [8] 1.01 | [9] 0.996 | [10] 0.982 | [11] 0.976 | [12] 0.995 | [13] 0.997 | [14] 0.993 | [15] 0.998 | [16] 0.983 | [17] 0.988 | [18] 0.981 | [19] 0.91 | [20] 0.912 | [21] 0.988 | [22] 1.01 | [23] 0.992 | [25] 0.984 | [26] 0.994 | [27] 1 | [28] 1.01 | [29] 0.967 | [30] 0.984 | [31] 0.927 | [32] 0.962 | [33] 0.985 | [34] 0.961 | [35] 0.999 | [36] 0.934 | [37] 1 | [38] 0.999 | [39] 0.994 | [40] 0.884 | [41] 0.995 | [42] 0.99 | locus YJL095W, strain BCK1, hits give low values 0.9 | [43] 0.994 | [44] 0.983 | [45] 0.992 | [46] 0.965 | [47] 0.948 | [48] 0.987 | locus YJR066W, strain TOR1, hits give low values 0.92 | [49] 0.979 | [50] 0.97 | [51] 0.993 | [52] 0.991 | [53] 0.978 | [54] 0.993 | [55] 0.979 | [56] 0.924 | [57] 0.971 | [59] 0.896 | [60] 0.989 | [61] 0.893 | [62] 0.987 | [63] 0.995 | [64] 0.972 | [65] 0.993 | [66] 0.977 | [67] 0.986 | [68] 0.896 | [69] 0.999 | [70] 0.952 | locus YNL183C, strain NPR1, hits give low values 0.869 | [71] 0.995 | [72] 0.983 | [73] 0.987 | [74] 0.995 | [75] 0.958 | [76] 0.978 | [77] 1 | [78] 0.975 | [79] 0.972 | [80] 0.983 | [81] 0.97 | [82] 0.925 | [83] 0.979 | [84] 0.986 | [85] 0.889 | [86] 1.01

C=CC(N)CCC(=O)O (stereo not drawn)
inactive: locus YAL013W, strain DEP1, hits give low values 1.02 | [1] 0.971 | [2] 0.984 | [3] 0.985 | locus YAL040C, strain CLN3, hits give low values 1.07 | [4] 0.976 | [5] 0.99 | [6] 0.965 | [7] 0.955 | [8] 0.99 | [9] 0.986 | [10] 0.975 | [11] 0.976 | locus YCL061C, strain MRC1 (second series), hits give low values 1 | [12] 0.973 | [13] 0.98 | [14] 0.986 | [15] 0.977 | [16] 0.984 | [17] 0.975 | [18] 0.992 | [19] 0.94 | locus YDR150W, strain NUM1, hits give low values 1 | [20] 1.01 | locus YDR195W, strain ref2 1 | [21] 0.986 | [22] 0.972 | [23] 0.981 | locus YDR363W, strain ESC2, hits give low values 0.993 | [24] 0.922 | [25] 0.996 | [26] 0.975 | [27] 0.982 | locus YER002W, strain NOP16, hits give low values 0.993 | [28] 0.992 | [29] 0.999 | [30] 0.973 | [31] 0.988 | [32] 0.972 | [33] 0.973 | [34] 0.975 | [35] 0.99 | [36] 0.993 | [37] 0.98 | locus YGR078C, strain PAC10, hits give low values 0.987 | locus YGR229C, strain SMI1, hits give low values 1.03 | [38] 0.973 | [39] 0.972 | [40] 0.94 | [41] 0.983 | [42] 0.987 | [43] 0.972 | [44] 0.977 | [45] 0.974 | [46] 0.979 | [47] 0.971 | [48] 0.983 | locus YJR075W, strain HOC1, hits give low values 1.01 | [49] 0.964 | [50] 0.983 | [51] 0.985 | [52] 0.96 | [53] 1 | [54] 0.981 | [55] 0.984 | [56] 0.958 | [57] 0.981 | [58] 0.975 | [59] 0.952 | [60] 0.97 | [61] 0.971 | [62] 0.968 | [63] 0.965 | [64] 0.981 | [65] 0.98 | [66] 0.968 | [67] 0.988 | [68] 0.955 | [69] 0.97 | locus YMR307W, strain GAS1, hits give low values 1.02 | [70] 0.986 | locus YNL128W, strain TEP1, hits give low values 0.972 | locus YNL175C, strain NOP13, hits give low values 0.99 | locus YNL197C, strain WHI3, hits give low values 0.994 | [71] 0.991 | locus YNL224C, strain SQS1, hits give low values 0.991 | [72] 0.968 | [73] 0.967 | [74] 0.994 | [75] 0.996 | [76] 0.998 | [77] 0.974 | locus YOR083W, strain WHI5 (second series), hits give low values 0.991 | [78] 0.967 | [79] 0.961 | [80] 0.98 | [81] 0.939 | [82] 0.945 | [83] 0.973 | locus YPL055C, strain LGE1, hits give low values 1 | [84] 0.961 | [85] 0.971 | [86] 0.986

Source: PubChem BioAssay AID1159580 (chemical genetic matrix, 2015)
